Assays:
Experiment in all cases: PBM binding z-score (relative to random genomic background probes); higher = stronger binding; sequences stand for … in GC…GCGATTGACAGCGTAGAATGAAGG
[1] = system: FXR:RXRa (NR concentration 270 nM, RXRa partner concentration 90 nM)
Method in brief: (§1)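 Random background probes are the reference for binding z-scores. These scores derive from regression-normalized fluorescence on custom Agilent 4×180K protein-binding microarrays incubated 1 h with ligand-free nuclear receptor dimers. Binding was detected with antibodies against each partner (one per run).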

[2] = system: LXRa:RXRa (NR concentration 270 nM, RXRa partner concentration 90 nM)
Method in brief: as §1

[3] = system: LXRa homodimer (NR concentration 270 nM)
Method in brief: as §1

[4] = system: LXRb:RXRa (NR concentration 270 nM, RXRa partner concentration 90 nM)
Method in brief: as §1

[5] = system: LXRb homodimer (NR concentration 270 nM)
Method in brief: as §1

[6] = system: PPARa:RXRa (NR concentration 270 nM, RXRa partner concentration 90 nM)
Method in brief: as §1

[7] = system: PPARg:RXRa (NR concentration 180 nM, RXRa partner concentration 90 nM)
Method in brief: as §1

[8] = system: PPARg:RXRa 270nM:90nM, anti-RXR (NR concentration 270 nM, RXRa partner concentration 90 nM)
Method in brief: as §1

[9] = system: PPARg:RXRa 30nM:10nM, anti-RXR (NR concentration 30 nM, RXRa partner concentration 10 nM)
Method in brief: as §1

[10] = system: PPARg:RXRa 90nM:30nM, anti-RXR (NR concentration 90 nM, RXRa partner concentration 30 nM)
Method in brief: as §1

[11] = system: PPARg:RXRa DBDmut IVT, anti-RXR (DBD mutation: RXRa K156A/R161A, NR concentration 270 nM, RXRa partner concentration 90 nM)
Method in brief: as §1

[12] = system: PPARg:RXRa IVT, anti-PPARg (NR concentration 270 nM, RXRa partner concentration 90 nM)
Method in brief: as §1

[13] = system: PPARg DBDmut:RXRa IVT, anti-PPARg (DBD mutation: PPARg1 K132A/R137A, NR concentration 270 nM, RXRa partner concentration 90 nM)
Method in brief: as §1

[14] = system: PPARg DBDmut IVT, anti-PPARg (DBD mutation: PPARg1 K132A/R137A, NR concentration 270 nM)
Method in brief: as §1

[15] = system: PPARg homodimer (NR concentration 180 nM)
Method in brief: as §1

[16] = system: PXR:RXRa (NR concentration 270 nM, RXRa partner concentration 90 nM)
Method in brief: as §1

[17] = system: PXR homodimer (NR concentration 270 nM)
Method in brief: as §1

[18] = system: RARa:RXR (NR concentration 270 nM, RXRa partner concentration 90 nM)
Method in brief: as §1

[19] = system: RARa homodimer (NR concentration 270 nM)
Method in brief: as §1

[20] = system: RARb:RXRa (NR concentration 270 nM, RXRa partner concentration 90 nM)
Method in brief: as §1

Sequence	PBM binding z-score [1]	PBM binding z-score [2]	PBM binding z-score [3]	PBM binding z-score [4]	PBM binding z-score [5]	PBM binding z-score [6]	PBM binding z-score [7]	PBM binding z-score [8]	PBM binding z-score [9]	PBM binding z-score [10]	PBM binding z-score [11]	PBM binding z-score [12]	PBM binding z-score [13]	PBM binding z-score [14]	PBM binding z-score [15]	PBM binding z-score [16]	PBM binding z-score [17]	PBM binding z-score [18]	PBM binding z-score [19]	PBM binding z-score [20]
ACTAGCCGGCCAAGGGTCACTCAAGATTAGTCCG	2.41	2.53	0.141	2.59	-0.832	3.81	5.6	5.62	3.35	5.18	-0.188	2.25	-0.122	-1.13	0.922	3	-0.135	3.82	-0.211	3.41
TATACAGGGTCAAACGCCAGAGTACGAATGTCGA	7.58	6.35	3.43	5.2	3.15	6.3	7.33	6.79	3.84	5.94	2.52	4.64	3.59	3.04	3.53	4.49	0.94	5.61	0.721	4.45
CGTACGAGGGCATGAGTTGATAGCAAATGCCGAT	0.342	0.419	-0.557	0.284	-0.608	1.23	1.11	1.07	0.157	0.878	1.2	1.22	-0.964	-0.327	0.331	0.557	0.0171	0.533	-0.662	2.01
TAGCCTAGGTCATTCAGGGGCCAATATAGAAAGC	4.5	4.59	1.12	3.78	1.21	3.97	2.41	2.82	0.793	1.51	1.85	2.85	0.373	1.2	2.49	3.08	0.116	4.05	0.318	3.93
CCTAGCACGCCAGGGTCACTCAAGCATTTCGCTT	1.59	1.52	-0.519	1.79	-1.1	2.81	0.36	0.763	-0.35	-0.137	-0.508	0.0216	-0.715	-1.26	0.342	2.48	-0.243	2.55	-0.31	2.44
GCTTACGGGTCATAGGTTATAGCATGAATAGAAT	5.98	4.32	0.326	4.2	0.262	5.87	9.25	7.94	6.8	8.53	3.9	5.19	2.06	1.56	2.24	3.94	0.0944	5.79	0.0988	3.51
TCTATTAGTTAAAGGGCAACCGACGAGTCCGTTT	0.559	1.45	0.826	1.12	0.427	1.87	1.12	3.36	3.9	3.45	2.36	0.552	0.374	1.04	1.7	1.32	0.941	1.18	1.13	2.47
CCGACTAGGGCATAAGGTTACCATAAGCCAGCCC	0.247	2.13	-0.18	1.02	-0.736	2.19	2.8	3.77	1.43	3.27	4.2	3.79	-0.186	-0.826	1.57	0.295	-0.287	1.7	-0.466	1.86
CGGACTAGGTCAAGGACAGTGAATCTCCGCACGC	2.94	1.81	-0.0937	1.01	-0.662	3.77	5.95	5.25	2.5	4.61	7.61	7.26	-0.333	-0.703	0.837	0.934	-0.0489	1.7	0.338	3.49
TTACCAAGGTGAAAAGTCGTTGATGCACGCCTTG	0.666	0.719	-0.432	0.311	-0.57	2.25	2.75	4.56	2.5	4.19	1.72	2.64	0.0551	0.367	0.274	0.136	-0.523	0.987	-0.563	1.06
TCATATAGGTAAACAGGTGTAAGTCCGTAAGTTA	0.827	0.785	-0.0064	0.69	-0.189	1.41	1.35	2.56	3.79	3.09	3.98	2.97	1.63	0.913	1.12	0.63	0.672	0.946	1.32	0.512
ATCTCTAGTTAAAGTTCAGTGAAAGATCGATAGA	1.49	2.07	2.94	1.57	1.33	1.78	1.74	3.2	1.74	2.89	0.143	0.671	0.424	1.48	2.14	2.29	2.21	1.41	2.45	2.61
AATACACGGTCATCGTAGGCCAGAGTACGCACAG	1.37	3.15	2.68	0.586	0.643	0.606	1.15	0.51	0.35	0.546	0.462	1.62	0.948	0.51	0.841	0.356	0.177	0.83	0.727	2.83
AGAACGAGGGCACGCTTAGTTGATAGCAGAGTAG	0.731	0.538	-0.173	0.495	-0.638	2.26	2.16	1.86	0.46	1.5	4.36	4.09	0.457	0.676	0.226	0.718	-0.259	1.06	-0.203	2.66
GCAGACATGTGAAACGCAGGTAACTCAGGGTGGC	-0.536	-0.654	-0.866	-0.864	-1.11	-0.505	0.622	-0.625	-0.725	-0.59	-0.934	-0.641	-0.654	-1.35	-1.78	-0.925	-0.866	-0.472	-0.769	-0.383
CCTGCTAGGGCAATGGTCAGCTAAAGCAGCTCGC	-0.321	-0.261	-0.651	-0.809	-1.23	0.614	1.75	3.28	0.695	2.57	1.55	1.76	-1.07	-1.49	-0.322	-0.655	-0.95	-0.343	-1.1	1.15
CCTAGTTGGTCACGGTCACACACGCTATAGGTAC	0.611	0.906	1.21	0.81	0.982	0.843	1.61	1.34	0.766	0.795	2.6	3.1	1.29	1.48	1.79	0.642	0.636	0.844	1.66	2.53
GCTGCTAGGTCTACTGATGGTCAGCTAAAGCTCG	-0.686	-0.0634	-0.277	-0.896	-0.887	-0.691	-0.539	-0.623	-0.649	-0.834	0.214	-0.311	-1.02	-1.38	-1.15	-0.901	-1.2	-0.701	-0.754	-0.132
TCTAGCAGCCCAGAGGGTCACTCAAGAGGTACGG	0.547	0.531	-0.652	1.01	-1.12	1.92	0.566	1.13	1.45	1.2	0.523	-0.253	-0.749	-0.961	0.154	1.3	-0.683	2.44	-0.794	1.81
CAAACTAGGTCACGAAAGGTCAAAGACGAATGAC	7.6	8.07	7.51	7.29	2.75	6.72	10.4	8.57	8.01	8.93	8.52	9.24	4.91	4.77	6.85	7.05	2.93	7.89	4.46	5.69
TATACAGGGTCAAAGGCCAGTGTACGAATGTCGA	6.89	6.1	2.61	4.74	2.33	6.22	8.3	7.38	4.93	7.23	1.89	5.07	2.16	0.623	2.38	4.13	0.622	5.66	0.468	4.57
TCGAGTAGGTTACGAATGGGGCATTCAGCTTTCT	0.143	0.677	-0.52	0.42	-0.693	0.834	0.32	0.972	0.971	0.914	3.5	2.62	-0.724	-1.15	-0.342	-0.00987	-0.855	0.446	-0.789	0.855
CAAACTAGGTCAAAGATCAAAGTCGAGCCAACCA	4.71	3.87	0.503	3.15	0.553	6.47	11.6	9.58	9.42	10.6	8.07	8.58	1.49	0.885	1.76	2.81	0.46	4.42	0.53	3.99
TCGAGTAGGTTACCAGTGGGGCATTCAGCTTTCT	-0.0125	1.19	-0.24	0.725	-0.623	1.16	0.278	1.36	1.05	1.36	3.82	3.43	-0.827	-0.418	0.236	-0.206	-0.913	0.372	-1.02	0.865
ATCTCTAGGTAAAAAGTTCAGTGAAAGAGAGGAC	1.28	1.39	1.03	0.921	0.888	1.98	2.7	3.72	2.6	3.68	1.79	2.04	1.14	0.995	1.73	1.56	1.46	1.33	1.65	2.38
GGTTACGGGTCAAAGGTTATAGCATGAATAGAAT	7.96	5.86	0.937	5.95	0.466	7.09	11.1	9.43	8.67	10.2	3.06	6.69	1.77	1.31	2.81	6.3	0.489	8.27	1.03	4.72
ACTCGGAGGCCAAAGGTCAGAGCTACGCCAGTGA	4.88	4.5	1.02	3.69	0.134	5.63	8.85	7.98	6.53	8.9	1	4.07	0.0532	-0.392	6.38	4.9	-0.00137	6.59	1.38	4.53
CCGACTGGGGCAGTAAGGTTACCATACCATCCGG	0.252	-0.0103	-0.54	-0.134	-0.789	1.16	1.03	1.17	-0.0768	0.343	2.7	2.69	-1.07	-1.44	0.0978	0.28	-0.0319	0.762	-0.538	1.34
